# Entries with a potency or affinity are not part of this list. Records with an inconclusive call do not appear. Active and inactive are the calls of the source.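 The calls were made as follows: active = in every test run, a fitted half-maximal concentration for signal decrease at or below twice the highest tested concentration; inconclusive = runs disagree, flat 30 to 70% decrease, or poor fit; inactive = the rest.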
# Test: miR-122 activators in hepatoma reporter cells, dose response, cell-based, Huh7 psiCHECK-miR122, Renilla luciferase, cherry-picked (AID 651956);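 also: Renilla luciferase from a miR-122 sensor reporter so lower signal means miR-122 activation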
row,Compound,outcome
1,C=CCNC(=S)NNC(=O)c1cccn(Cc2ccc(Cl)c(Cl)c2)c1=O,inactive
2,Cc1cc(C(=O)Nc2ccc3c(c2)C(=O)N(C)[C@@H]2CC[C@@H](CC(=O)N[C@H](C)c4ccccc4)O[C@H]2CO3)no1,inactive
3,CCCNC(=O)N1C[C@@H]2[C@H](c3ccccc31)[C@@H](CO)N2C(=O)C1CCOCC1,inactive
4,COCC(=O)N(C[C@@H]1N[C@H](CO)[C@H]1c1ccc(-c2cccnc2)cc1)C(C)C,inactive
5,COc1ccc(NC(=O)N(C)C[C@H]2Oc3cc(C#CCC(C)C)ccc3S(=O)(=O)N([C@@H](C)CO)C[C@H]2C)cc1,inactive
6,CNc1nc(NCC2CCCCC2)c2sccc2n1,inactive
7,C[C@H]1CN([C@@H](C)CO)S(=O)(=O)c2ccc(C#CC3CCCCC3)cc2O[C@@H]1CN(C)C,inactive
8,CN1C(=O)c2cc(NC(=O)Cc3ccccc3)ccc2OC[C@@H]2O[C@@H](CC(=O)O)CC[C@H]21,inactive
9,CN1C(=O)c2cc(NC(=O)c3cccs3)ccc2OC[C@@H]2O[C@@H](CC(=O)O)CC[C@H]21,inactive
10,CN1C(=O)c2cc(NC(=O)Cc3ccccc3)ccc2OC[C@H]2O[C@@H](CC(=O)NC3CCC3)CC[C@H]21,inactive
11,CC(C)C(=O)Nc1ccc2c(c1)C(=O)N(C)[C@H]1CC[C@@H](CC(=O)NCc3ccccc3F)O[C@H]1CO2,inactive
12,COc1cc(-c2nnc(-c3ccco3)o2)ccc1OCc1ccccc1,inactive
13,COC(=O)C[C@H]1CC[C@@H]2[C@@H](COc3ccc(NC(=O)c4ccc(F)c(F)c4)cc3C(=O)N2C)O1,inactive
14,CN1C(=O)c2cc(NC(=O)c3cccc(F)c3)ccc2OC[C@H]2O[C@H](CC(=O)NC3CCC3)CC[C@@H]21,inactive
15,CNC(=O)C[C@H]1CC[C@@H]2[C@H](COc3ccc(NC(=O)C(C)C)cc3C(=O)N2C)O1,inactive
16,Cc1cccc(NC(=O)Nc2ccc3c(c2)C(=O)N(C)[C@H]2CC[C@H](CC(=O)O)O[C@H]2CO3)c1,inactive
17,CCCCC(=O)OCC(=O)c1[nH]c(C)c(C(=O)OCC)c1C,inactive
18,O=C(NCCCN1CCCC1)c1ccc(CSCc2cccc(Cl)c2)o1,inactive
19,COCC(=O)N1[C@H](CO)[C@H]2c3ccccc3N(C(=O)C3CC3)C[C@H]21,inactive
20,CCNC(=O)C[C@H]1CC[C@H]2[C@H](COc3ccc(NS(C)(=O)=O)cc3C(=O)N2C)O1,inactive

row,Compound,outcome
1,CO[C@@H]1CN(C)C(=O)c2ccc(NS(C)(=O)=O)cc2OC[C@H](C)N(C(=O)CN(C)C)C[C@@H]1C,inactive
2,Cc1ccnc(Nc2nc(-c3c(C)nc4sccn34)cs2)c1,inactive
3,CC(C)C(=O)Nc1ccc2c(c1)C(=O)N(C)[C@@H]1CC[C@@H](CC(=O)NCCc3ccccc3)O[C@H]1CO2,inactive
4,C/C(=N\Nc1cc(N2CCCCC2)nc(C)n1)c1ccc(Br)cc1,inactive
5,CN1C(=O)c2cc(NC(=O)c3cccs3)ccc2OC[C@@H]2O[C@@H](CC(=O)O)CC[C@@H]21,inactive
6,CN1C(=O)c2cc(NC(=O)C3CCOCC3)ccc2OC[C@H]2O[C@H](CC(=O)NCc3ccc4c(c3)OCO4)CC[C@@H]21,inactive
7,Cc1cc(C)c2c(c1)/C(=C/C(=O)c1ccc(Br)s1)C(=O)N2,inactive
8,COC(=O)C[C@@H]1CC[C@@H]2[C@@H](COc3ccc(NS(=O)(=O)c4ccccc4F)cc3C(=O)N2C)O1,inactive
9,COC(=O)C[C@H]1CC[C@H]2[C@H](COc3ccc(NC(=O)c4cscn4)cc3C(=O)N2C)O1,inactive
10,CC(C)NC(=O)N1[C@H](CO)[C@@H](c2ccccc2)[C@@H]1CN(C)C(=O)c1cccnc1,inactive
11,COc1cccc(OCc2cc(/C=N/Nc3ccc(C(=O)O)cc3)ccc2OC)c1,inactive
12,CN1C(=O)c2cc(NC(=O)c3cccs3)ccc2OC[C@@H]2O[C@H](CC(=O)NCCN3CCCCC3)CC[C@H]21,inactive
13,CC1(C)CC(=O)c2cnc(NC(=O)c3ccco3)nc2C1,inactive
14,O=C(Nc1ccc(F)cc1)N1C[C@H]2[C@@H](c3ccccc31)[C@H](CO)N2C(=O)c1ccncc1,inactive
15,CNC(=O)C[C@H]1CC[C@@H]2[C@@H](COc3ccc(NC(=O)C(C)C)cc3C(=O)N2C)O1,inactive
16,CC(C)C(=O)Nc1ccc2c(c1)C(=O)N(C)[C@@H]1CC[C@H](CC(=O)O)O[C@H]1CO2,inactive
17,Cc1cc(CN(C)C(=O)c2cc(COc3ccc4ncccc4c3)on2)on1,inactive
18,COC(=O)C[C@H]1CC[C@H]2[C@H](COc3ccc(NC(=O)c4cccc(F)c4)cc3C(=O)N2C)O1,inactive
19,CC(C)Oc1ccc(CNCCC2(C(C)C)CCOC(C)(C)C2)cc1 (centres undefined),inactive

# Source: PubChem BioAssay AID651956 (Broad Institute, 2012)
